Our source for the composite z-score and composite Z-score values is PubChem BioAssay.

The structures appear in SMILES notation. Active and inactive are the calls of the source.

For experiment [1], the target named is Albumin (Bos taurus) (UniProt P02769). Briefly: compounds binding labelled BSA control protein – biochemical, small-molecule microarray, Alexa647 label, 635/667 nm fluorescence, artefact control for SMM control protein annotation, profiling panel (AID 1118).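 Further: score merges 667 nm emission intensity and signal-to-noise per printed compound spot.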 The following applies: BSA-A647 binding, fluorescence 635 nm, higher = more signal.
Albumin (Bos taurus), sequence (P02769 whole entry, looked up): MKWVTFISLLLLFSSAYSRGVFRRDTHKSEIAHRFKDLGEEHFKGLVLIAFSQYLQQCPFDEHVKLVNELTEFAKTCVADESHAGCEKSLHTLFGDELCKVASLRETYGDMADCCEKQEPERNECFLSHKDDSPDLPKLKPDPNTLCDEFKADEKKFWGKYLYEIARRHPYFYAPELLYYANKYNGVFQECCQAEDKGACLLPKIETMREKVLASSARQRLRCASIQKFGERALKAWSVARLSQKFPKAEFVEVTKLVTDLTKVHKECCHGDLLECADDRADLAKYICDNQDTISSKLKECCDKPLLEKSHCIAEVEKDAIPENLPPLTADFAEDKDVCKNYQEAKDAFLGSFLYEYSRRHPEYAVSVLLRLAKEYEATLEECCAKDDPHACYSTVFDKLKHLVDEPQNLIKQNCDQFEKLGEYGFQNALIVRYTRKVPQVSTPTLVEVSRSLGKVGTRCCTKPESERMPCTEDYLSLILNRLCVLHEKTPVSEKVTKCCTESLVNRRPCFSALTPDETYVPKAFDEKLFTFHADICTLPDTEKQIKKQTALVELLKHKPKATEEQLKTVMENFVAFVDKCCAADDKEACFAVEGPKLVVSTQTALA
Experiment [2] in a line: probe aXIP binding to arrayed compounds – biochemical, NeuroSMM set, 635/667 nm fluorescence, primary screen (AID 1119).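 Further: probe is the protein aXip251-270 applied at 1 µg/mL to compound-printed slides; binding of probe to printed compounds measured as 667 nm fluorescence plus signal to noise.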 Particulars: small-molecule microarray, higher = more signal, called active from +8 up or from −8 down.
Experiment [3] can be described thus: probe aNOTCH3 binding on compound microarray – biochemical, small-molecule microarray, 635/667 nm fluorescence, primary screen (AID 1120).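 Further: probe is a biotin-tagged antibody raised against NOTCH3 rather than NOTCH3 protein; score merges spot fluorescence near 667 nm with spot signal to noise.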 The following applies: higher = more signal.
Experiment [4] can be described thus: probe aNOTCH2 binding on compound microarray – biochemical, small-molecule microarray, 635/667 nm fluorescence, primary screen (AID 1121).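 Further: score merges feature fluorescence read at 667 nm with its signal to noise.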 The following applies: higher = more signal.
The target in experiment [5] is Carbonic anhydrase 2 (Homo sapiens) (UniProt P00918). In words: compounds binding carbonic anhydrase 2 – biochemical, small-molecule microarray, Alexa647-labelled CAII, profiling panel (AID 1122). The following applies: CAII-A647 binding fluorescence, higher = more signal.
A short description of experiment [6]: COS7 lysate on small-molecule microarray, probe aHis, 635 nm (AID 1123).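 Further: z-score combines 667nm fluorescence intensity with signal-to-noise per printed compound spot.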 Particulars: COS7 cell lysate, fluorescence, higher = more signal.
Experiment [7] can be described thus: probe aLAP1 signal on lysate-treated microarray – cell lysate, small-molecule microarray, COS7 lysate, primary screen (AID 1124).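 Further: lysate comes from COS7 cells expressing LAP1 and is applied at 0.3 µg/mL; score merges spot fluorescence near 667 nm with signal-to-noise over triplicate slides.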 Particulars: probe aLAP1, fluorescence, higher = more signal.
The subject of experiment [8] is Sam68 (KHDRBS1). Briefly: compounds binding KHDRBS1 protein – biochemical, small-molecule microarray, 635 nm fluorescence, primary screen (AID 1125).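 Further: score merges 667 nm channel intensity with signal to noise over triplicate slides.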 The following applies: higher = more signal.
The test system of experiment [9] is Chordin-like protein 2 (CHRDL2). In words: compounds binding chordin-like 2 – biochemical, small-molecule microarray, 635 nm fluorescence, primary screen (AID 1126).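 Further: printed compound slides probed with Chrdl2 protein at 4 µg/mL for 1 h at 4 C; score merges 667 nm emission intensity with signal to noise over three replicate slides.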 Particulars: fluorescence 635 nm, higher = more signal.
In experiment [10] the target is Concanavalin-A (Canavalia ensiformis) (UniProt P02866). Briefly: compounds binding concanavalin A lectin – biochemical, small-molecule microarray, Alexa647 label, 635 nm, artefact control for SMM control protein annotation, primary screen (AID 1127).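 Further: z combines 667 nm emission intensity with signal-to-noise across three replicate slides.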 Particulars: ConA-A647 binding fluorescence, higher = more signal.
Concanavalin-A (Canavalia ensiformis), sequence (P02866 whole entry, looked up): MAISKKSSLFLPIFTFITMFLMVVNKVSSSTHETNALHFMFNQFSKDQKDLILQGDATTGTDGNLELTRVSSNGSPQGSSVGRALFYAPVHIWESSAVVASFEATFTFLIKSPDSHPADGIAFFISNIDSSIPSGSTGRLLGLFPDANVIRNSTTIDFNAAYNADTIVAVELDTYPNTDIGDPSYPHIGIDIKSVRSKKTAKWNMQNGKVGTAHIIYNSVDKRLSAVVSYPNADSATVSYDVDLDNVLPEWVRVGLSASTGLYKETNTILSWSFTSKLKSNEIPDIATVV

As to `C=CC[C@@]1(C(=O)O)N=C(c2ccc(OCCCO)cc2)O[C@@H]1c1ccccc1N=[N+]=[N-]`, the composite z-score in experiment [1] was determined as 0.851; in experiment [3], 0.169; in [4] it was 0.0828; in experiment [5] it was 0.513; in experiment [6], 2.03; in experiment [7], 0.906. Further, the composite z-score in [8] was determined as 1.09; in [9], 0.52; in [10], 0.247. The composite Z-score in [2] is 0.544 (inactive).
On to `CN1C=C(C(=O)OCCS(C)(=O)=O)C(C(=O)OCCS(C)(=O)=O)=CC(CCCO)=CC1C1CC1` (stereo not given), for which the composite z-score in [1] is 0.846; in [3] it was -0.0613; in [4], -0.108; in experiment [5], 0.826; in experiment [6] it was 0.606; in [7], -0.0075. Besides, the composite z-score in experiment [8] was -0.0704; in experiment [9], -0.705; in experiment [10], 0.183. For the same compound, in experiment [2], the composite Z-score was -0.561 (inactive).
Regarding `O=C1C2C=CC(C(O)c3ccc(B(O)O)cc3)N(Nc3ccccc3)C2C(=O)N1c1ccccc1` (stereo not given), the composite z-score in [1] is 0.764; in experiment [3], 0.127; in [4] it was -0.0438; in experiment [5] it was 0.793; in experiment [6], 0.408; in experiment [7], -0.0389. The composite z-score in [8] was -0.346; in experiment [9] it was -0.0149; in [10] it was -0.874. In addition, the composite Z-score in [2] was 0.387 (inactive).
With `[N-]=[N+]=NCc1ccccc1[C@H]1OC(c2ccc(OCCCO)cc2)=N[C@@]1(CCS(=O)(=O)c1ccccc1)C(=O)N1CCOCC1`, the composite z-score in [1] is 1.05; in experiment [3], 0.515; in [4], 0.268; in experiment [5], 0.819; in experiment [6], 3.05; in [7] it was 0.362. The composite z-score in experiment [8] was 1.3; in experiment [9] it was -0.584; in experiment [10], 1.11. In experiment [2], the composite Z-score was 1.09 (inactive).
As for `COCCOC(=O)N1C(=O)[C@@]2(c3cc(C#CCC(C(=O)OC)C(=O)OC)ccc31)[C@H](c1ccc(O)cc1)N1[C@H](c3ccccc3)[C@H](c3ccccc3)OC(=O)[C@H]1[C@@H]2C(N)=O`, the composite z-score in experiment [1] is 0.47; in experiment [3], -0.0647; in [4] it was 0.0232; in experiment [5], 0.438; in experiment [6] it was 1.2; in experiment [7] it was 0.647. Further, the composite z-score in experiment [8] was 1.31; in experiment [9], 0.778; in experiment [10], 0.859. For the same compound, the composite Z-score in [2] is 1.07 (inactive).
For `O=C(CS)NCCCCCCNC(=O)[C@H]1C[C@H]2C(=O)NCC(=O)N2[C@H]1c1ccc(O)cc1`, the composite z-score was -0.523 in experiment [1]; -0.25 in [3]; -0.14 in [4]; 0.696 in experiment [5]; 0.677 in [6]; 0.621 in experiment [7]. Further, the results for the composite z-score in experiment [8], in [9] and in experiment [10] were -0.272, 0.129 and 0.336, respectively. In experiment [2], the composite Z-score is 0.131 (inactive).
Regarding `[N-]=[N+]=NCc1ccccc1C[C@@]1(C(=O)NCC(O)CO)N=C(c2ccc(OCCCO)cc2)O[C@@H]1c1ccccc1CN=[N+]=[N-]` (stereo not given in full), the composite z-score in [1] is 1.01; in experiment [3], 0.319; in [4], -0.0335; in experiment [5], 0.546; in [6], 3.29; in [7] it was -0.0011. Further, the figures for the composite z-score in experiment [8], in experiment [9] and in [10] were 1.29, -0.257 and 1.1, respectively. For the same compound, the composite Z-score in experiment [2] was -0.082 (inactive).
With `CC(C)C(=C=CC[C@H](O)c1cccc(OCCO)c1)C[C@H](O)COCc1ccccc1`, the composite z-score was -0.0081 in [1]; 0.119 in experiment [3]; -0.0562 in experiment [4]; 0.235 in [5]; 1.22 in experiment [6]; -0.125 in experiment [7]. Further, the composite z-score is 0.166 in experiment [8], -0.101 in experiment [9] and 0.0514 in experiment [10]. In [2], the composite Z-score is 1.64 (inactive).
Turning to `CCN(CC)c1ccc(N2CC=CC34O[C@@H]5/C=C\CCCOC(=O)C5[C@H]3C(=O)N(C(CO)C(C)C)[C@@H]4C2=O)cc1` (stereo not given in full), the composite z-score in [1] is -1.18; in experiment [3], -0.165; in experiment [4], -0.123; in [5], 0.827; in experiment [6], -0.21; in experiment [7], -0.32. Further, the composite z-score was -0.384 in experiment [8], -0.684 in experiment [9] and -0.467 in experiment [10]. The composite Z-score in [2] was 0.0855 (inactive).
On to `COCCOC(=O)N1C(=O)[C@@]2(c3ccccc31)[C@H](c1ccc(O)cc1)N1[C@H](c3ccccc3)[C@H](c3ccccc3)OC(=O)[C@H]1[C@@H]2C(=O)N1CCc2cc(OC)c(OC)cc2C1`, for which the composite z-score in experiment [1] was -0.361; in experiment [3], 0.128; in [4], 0.0712; in [5], 0.136; in experiment [6], 1.76; in experiment [7], 0.288. Also, the composite z-score in experiment [8] stood at 1.32; in experiment [9], 1.44; in [10], 1.13. Moreover, in experiment [2], the composite Z-score is 2.47 (inactive).
Take `COc1ccc([Si](C)(C)[C@@H]2[C@@H](CC(=O)N3CCC[C@H]3CO)O[C@]3(C(=O)N(C)c4c(Br)cc(C)cc43)[C@H]2C)cc1`: the composite z-score was 0.588 in experiment [1]; 0.0674 in [3]; -0.175 in experiment [4]; 0.292 in experiment [5]; 1.15 in [6]; 0.461 in [7]. Further, the composite z-score in experiment [8] was determined as 1.3; in [9] it was 0.872; in experiment [10], 1.07. For the same compound, the composite Z-score in experiment [2] was 0.306 (inactive).
Take `C=C(COC)C(=O)CC[C@H](OC(C)=O)c1cccc(OCCO)c1`: the composite z-score in experiment [1] is -0.768; in [3], -0.165; in [4], -0.154; in experiment [5] it was 0.358; in experiment [6], 0.451; in [7], 0.775. Moreover, the results for the composite z-score in experiment [8], in experiment [9] and in experiment [10] were 0.151, -0.298 and -0.935, respectively. Besides, in [2], the composite Z-score was 0.157 (inactive).
As for `C#CCN(C(/C=C/c1ccccc1)CO)C(C(=O)O)c1ccccc1` (stereo not given), the composite z-score in [1] is -0.56; in experiment [3], -0.389; in [4] it was -0.181; in experiment [5], -0.199; in [6], -0.21; in [7] it was -0.0599. The composite z-score in experiment [8] is -1.12; in [9] it was 0.0041; in [10], 0.0529. Besides, the composite Z-score in [2] is 0.535 (inactive).
